The supplement of paper PMC11732987, “Enantioselective OTUD7B fragment discovery through chemoproteomics screening and high-throughput optimisation” (Communications Chemistry, 2025)

What was measured:
Assay in all cases: log2 ratio of Biotin-Ahx-Ub-VS probe labelling (fragment/DMSO); higher = less target engagement (more negative = stronger competition), active = hit call of the paper (q ≤ 0.05, log2 ratio ≤ -1)
Conditions in all cases: compound concentration: 200 uM; treatment time: 3 h
USP19 = molecular target: T1, USP19 (UniProt O94966)
T1 sequence (whole entry): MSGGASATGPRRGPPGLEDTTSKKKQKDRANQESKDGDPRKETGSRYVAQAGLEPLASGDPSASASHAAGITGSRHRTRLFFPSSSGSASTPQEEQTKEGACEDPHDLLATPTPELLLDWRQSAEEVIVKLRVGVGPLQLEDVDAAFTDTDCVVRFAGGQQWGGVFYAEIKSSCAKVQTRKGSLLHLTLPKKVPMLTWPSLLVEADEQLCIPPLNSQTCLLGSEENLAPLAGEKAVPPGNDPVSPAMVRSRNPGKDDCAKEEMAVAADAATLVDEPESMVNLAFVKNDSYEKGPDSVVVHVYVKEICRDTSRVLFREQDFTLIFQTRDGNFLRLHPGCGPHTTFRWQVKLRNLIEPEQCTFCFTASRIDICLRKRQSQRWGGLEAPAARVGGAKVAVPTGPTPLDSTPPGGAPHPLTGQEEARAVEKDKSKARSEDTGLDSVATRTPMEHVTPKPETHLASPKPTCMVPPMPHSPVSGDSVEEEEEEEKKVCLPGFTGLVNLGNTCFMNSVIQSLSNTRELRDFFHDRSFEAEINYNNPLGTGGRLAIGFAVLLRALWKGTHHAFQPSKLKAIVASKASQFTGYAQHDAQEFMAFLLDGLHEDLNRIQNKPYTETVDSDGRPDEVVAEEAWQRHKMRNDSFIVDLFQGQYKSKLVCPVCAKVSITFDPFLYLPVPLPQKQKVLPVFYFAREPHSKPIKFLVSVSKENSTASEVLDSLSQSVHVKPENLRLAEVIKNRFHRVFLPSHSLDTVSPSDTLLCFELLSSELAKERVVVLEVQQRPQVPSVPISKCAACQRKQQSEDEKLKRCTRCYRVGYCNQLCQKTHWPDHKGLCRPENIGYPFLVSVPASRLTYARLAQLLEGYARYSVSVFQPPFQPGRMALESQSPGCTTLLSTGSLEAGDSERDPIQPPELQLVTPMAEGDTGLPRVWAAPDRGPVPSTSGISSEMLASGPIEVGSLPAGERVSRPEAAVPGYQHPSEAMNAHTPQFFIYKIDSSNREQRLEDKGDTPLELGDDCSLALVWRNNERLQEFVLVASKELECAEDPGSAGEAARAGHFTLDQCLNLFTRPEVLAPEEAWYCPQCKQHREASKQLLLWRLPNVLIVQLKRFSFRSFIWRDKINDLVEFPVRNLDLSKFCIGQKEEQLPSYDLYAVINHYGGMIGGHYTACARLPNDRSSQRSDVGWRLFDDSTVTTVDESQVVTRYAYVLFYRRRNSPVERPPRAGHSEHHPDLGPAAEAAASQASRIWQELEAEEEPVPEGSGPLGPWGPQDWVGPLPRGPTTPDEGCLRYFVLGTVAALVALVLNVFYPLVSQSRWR
How it was run: (§1)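 Labelling with Biotin-Ahx-Ub-VS (0.5 µM final, 1 h) followed a 3 h triplicate treatment of HEK293T lysate (495 µg per sample, Tris/CHAPS/IGEPAL buffer with protease inhibitors) with fragment at 200 µM or vehicle. Labelled DUBs were NeutrAvidin-enriched, digested with LysC and trypsin, and run by diaPASEF LC-MS/MS. The values, average log2 fragment/vehicle ratios by unpaired t-test, come from global-median-normalised Spectronaut label-free quantities. Proteins with ≥2 unique peptides were used.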

USP22 = molecular target: T2, USP22 (UniProt Q9UPT9)
T2 sequence (whole entry): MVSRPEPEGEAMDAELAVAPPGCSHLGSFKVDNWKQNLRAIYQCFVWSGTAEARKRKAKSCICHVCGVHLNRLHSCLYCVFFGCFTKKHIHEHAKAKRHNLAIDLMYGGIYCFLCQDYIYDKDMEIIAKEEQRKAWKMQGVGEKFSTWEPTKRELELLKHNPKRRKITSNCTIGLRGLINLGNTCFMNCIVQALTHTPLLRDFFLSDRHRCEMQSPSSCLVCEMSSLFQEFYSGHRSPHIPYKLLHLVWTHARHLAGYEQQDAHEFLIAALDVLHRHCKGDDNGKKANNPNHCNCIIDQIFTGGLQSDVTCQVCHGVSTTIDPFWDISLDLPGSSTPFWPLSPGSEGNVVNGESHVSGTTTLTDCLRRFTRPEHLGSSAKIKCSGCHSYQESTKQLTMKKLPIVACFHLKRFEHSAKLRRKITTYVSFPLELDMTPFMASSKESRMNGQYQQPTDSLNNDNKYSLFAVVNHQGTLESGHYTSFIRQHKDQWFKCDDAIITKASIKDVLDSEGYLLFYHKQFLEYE
How it was run: as §1

USP24 = USP24 (UniProt Q9UPU5)
Sequence of USP24 (Q9UPU5 whole entry): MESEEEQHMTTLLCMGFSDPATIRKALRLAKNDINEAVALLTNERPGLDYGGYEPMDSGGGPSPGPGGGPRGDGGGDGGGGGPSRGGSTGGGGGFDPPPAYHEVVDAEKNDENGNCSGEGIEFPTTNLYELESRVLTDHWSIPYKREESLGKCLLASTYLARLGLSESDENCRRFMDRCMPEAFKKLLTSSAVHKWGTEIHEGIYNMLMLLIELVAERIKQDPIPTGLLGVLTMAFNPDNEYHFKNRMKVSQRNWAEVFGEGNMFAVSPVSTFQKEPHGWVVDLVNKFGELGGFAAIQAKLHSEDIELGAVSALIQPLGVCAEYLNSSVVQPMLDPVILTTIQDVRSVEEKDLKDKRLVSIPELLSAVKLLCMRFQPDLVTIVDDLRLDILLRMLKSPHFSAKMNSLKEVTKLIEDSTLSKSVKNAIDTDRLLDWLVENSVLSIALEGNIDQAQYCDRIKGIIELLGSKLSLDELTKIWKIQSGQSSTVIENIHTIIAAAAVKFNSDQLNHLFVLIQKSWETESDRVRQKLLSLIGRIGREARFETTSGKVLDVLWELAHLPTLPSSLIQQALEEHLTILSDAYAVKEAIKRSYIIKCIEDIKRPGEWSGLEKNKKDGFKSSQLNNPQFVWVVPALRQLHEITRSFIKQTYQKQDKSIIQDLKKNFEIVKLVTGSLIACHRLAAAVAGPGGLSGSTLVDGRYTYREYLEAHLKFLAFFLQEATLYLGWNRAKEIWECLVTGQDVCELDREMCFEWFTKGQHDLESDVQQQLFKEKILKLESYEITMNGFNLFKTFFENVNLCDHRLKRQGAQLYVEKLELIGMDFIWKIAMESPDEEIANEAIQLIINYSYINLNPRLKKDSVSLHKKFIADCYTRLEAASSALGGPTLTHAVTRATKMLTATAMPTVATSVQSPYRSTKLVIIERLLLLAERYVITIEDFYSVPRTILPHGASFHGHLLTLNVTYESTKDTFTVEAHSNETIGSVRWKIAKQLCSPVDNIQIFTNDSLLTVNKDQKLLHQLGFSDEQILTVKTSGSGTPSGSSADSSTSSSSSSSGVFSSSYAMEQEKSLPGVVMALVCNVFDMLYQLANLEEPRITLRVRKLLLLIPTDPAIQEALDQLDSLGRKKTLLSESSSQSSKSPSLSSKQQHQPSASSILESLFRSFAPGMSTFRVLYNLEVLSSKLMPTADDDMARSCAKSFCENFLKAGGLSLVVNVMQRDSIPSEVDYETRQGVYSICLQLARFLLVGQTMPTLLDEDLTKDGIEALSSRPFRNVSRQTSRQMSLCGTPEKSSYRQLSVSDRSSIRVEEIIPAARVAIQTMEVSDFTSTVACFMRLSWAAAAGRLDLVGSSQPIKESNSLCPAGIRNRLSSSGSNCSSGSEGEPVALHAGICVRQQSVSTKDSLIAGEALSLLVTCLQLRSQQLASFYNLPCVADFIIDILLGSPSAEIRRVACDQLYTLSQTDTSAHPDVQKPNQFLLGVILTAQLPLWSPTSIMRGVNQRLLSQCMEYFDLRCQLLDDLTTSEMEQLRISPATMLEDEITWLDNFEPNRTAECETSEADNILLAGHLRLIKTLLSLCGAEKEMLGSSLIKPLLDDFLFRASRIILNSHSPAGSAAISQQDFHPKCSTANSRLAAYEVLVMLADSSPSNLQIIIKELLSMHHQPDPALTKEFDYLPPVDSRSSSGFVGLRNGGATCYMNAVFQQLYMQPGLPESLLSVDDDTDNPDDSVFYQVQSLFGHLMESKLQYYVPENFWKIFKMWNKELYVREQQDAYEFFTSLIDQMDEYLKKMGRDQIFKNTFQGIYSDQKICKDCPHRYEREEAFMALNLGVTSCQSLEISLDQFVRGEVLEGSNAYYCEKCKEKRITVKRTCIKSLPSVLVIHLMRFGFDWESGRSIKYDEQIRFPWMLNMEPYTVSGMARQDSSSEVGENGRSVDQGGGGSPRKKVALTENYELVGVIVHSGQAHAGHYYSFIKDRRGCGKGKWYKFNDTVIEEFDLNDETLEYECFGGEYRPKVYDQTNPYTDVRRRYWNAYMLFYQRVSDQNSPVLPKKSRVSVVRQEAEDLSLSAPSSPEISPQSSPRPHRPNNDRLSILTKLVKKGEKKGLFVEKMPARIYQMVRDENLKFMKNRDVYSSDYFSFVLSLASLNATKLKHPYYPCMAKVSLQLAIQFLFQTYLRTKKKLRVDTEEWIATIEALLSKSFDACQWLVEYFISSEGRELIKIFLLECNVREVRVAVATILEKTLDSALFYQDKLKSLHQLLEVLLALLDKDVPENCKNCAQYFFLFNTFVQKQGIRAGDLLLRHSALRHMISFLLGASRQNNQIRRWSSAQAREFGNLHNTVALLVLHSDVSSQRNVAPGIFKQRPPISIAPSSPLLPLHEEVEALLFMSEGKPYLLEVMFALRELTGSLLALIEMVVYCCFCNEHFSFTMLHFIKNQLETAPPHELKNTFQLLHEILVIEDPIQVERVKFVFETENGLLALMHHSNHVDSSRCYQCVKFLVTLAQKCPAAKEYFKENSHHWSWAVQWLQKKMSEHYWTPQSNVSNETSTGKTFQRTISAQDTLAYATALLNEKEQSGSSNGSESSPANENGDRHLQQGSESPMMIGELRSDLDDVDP
How it was run: as §1

USP25 = molecular target: T3, USP25 (UniProt Q9UHP3)
T3 sequence (whole entry): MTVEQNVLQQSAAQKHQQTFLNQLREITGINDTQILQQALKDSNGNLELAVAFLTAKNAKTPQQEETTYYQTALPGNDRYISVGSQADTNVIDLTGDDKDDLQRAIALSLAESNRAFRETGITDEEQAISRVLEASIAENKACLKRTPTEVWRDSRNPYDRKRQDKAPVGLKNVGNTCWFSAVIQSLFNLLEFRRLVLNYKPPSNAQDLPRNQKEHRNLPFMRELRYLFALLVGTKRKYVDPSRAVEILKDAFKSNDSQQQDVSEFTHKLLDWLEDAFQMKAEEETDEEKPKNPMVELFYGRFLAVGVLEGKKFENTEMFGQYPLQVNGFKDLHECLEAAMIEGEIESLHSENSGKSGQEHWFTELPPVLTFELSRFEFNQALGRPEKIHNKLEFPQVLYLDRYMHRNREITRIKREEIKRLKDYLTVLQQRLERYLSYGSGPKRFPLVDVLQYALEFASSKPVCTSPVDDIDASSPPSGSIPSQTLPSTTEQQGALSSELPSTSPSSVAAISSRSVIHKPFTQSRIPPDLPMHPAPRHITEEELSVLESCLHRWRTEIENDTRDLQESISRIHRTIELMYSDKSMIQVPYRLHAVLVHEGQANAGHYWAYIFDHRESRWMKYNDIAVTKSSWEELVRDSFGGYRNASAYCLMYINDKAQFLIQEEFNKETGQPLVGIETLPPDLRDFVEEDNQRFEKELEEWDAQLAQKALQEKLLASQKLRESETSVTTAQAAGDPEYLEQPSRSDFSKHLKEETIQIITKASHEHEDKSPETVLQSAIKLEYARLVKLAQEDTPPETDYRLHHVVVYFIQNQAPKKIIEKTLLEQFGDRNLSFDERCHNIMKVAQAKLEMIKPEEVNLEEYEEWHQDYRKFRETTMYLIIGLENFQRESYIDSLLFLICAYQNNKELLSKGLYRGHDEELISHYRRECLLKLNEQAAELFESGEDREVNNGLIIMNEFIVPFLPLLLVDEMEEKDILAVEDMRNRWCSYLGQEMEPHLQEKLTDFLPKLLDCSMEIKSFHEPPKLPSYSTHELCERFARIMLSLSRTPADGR
How it was run: as §1

USP28 = molecular target: T4, USP28 (UniProt Q96RU2)
T4 sequence (whole entry): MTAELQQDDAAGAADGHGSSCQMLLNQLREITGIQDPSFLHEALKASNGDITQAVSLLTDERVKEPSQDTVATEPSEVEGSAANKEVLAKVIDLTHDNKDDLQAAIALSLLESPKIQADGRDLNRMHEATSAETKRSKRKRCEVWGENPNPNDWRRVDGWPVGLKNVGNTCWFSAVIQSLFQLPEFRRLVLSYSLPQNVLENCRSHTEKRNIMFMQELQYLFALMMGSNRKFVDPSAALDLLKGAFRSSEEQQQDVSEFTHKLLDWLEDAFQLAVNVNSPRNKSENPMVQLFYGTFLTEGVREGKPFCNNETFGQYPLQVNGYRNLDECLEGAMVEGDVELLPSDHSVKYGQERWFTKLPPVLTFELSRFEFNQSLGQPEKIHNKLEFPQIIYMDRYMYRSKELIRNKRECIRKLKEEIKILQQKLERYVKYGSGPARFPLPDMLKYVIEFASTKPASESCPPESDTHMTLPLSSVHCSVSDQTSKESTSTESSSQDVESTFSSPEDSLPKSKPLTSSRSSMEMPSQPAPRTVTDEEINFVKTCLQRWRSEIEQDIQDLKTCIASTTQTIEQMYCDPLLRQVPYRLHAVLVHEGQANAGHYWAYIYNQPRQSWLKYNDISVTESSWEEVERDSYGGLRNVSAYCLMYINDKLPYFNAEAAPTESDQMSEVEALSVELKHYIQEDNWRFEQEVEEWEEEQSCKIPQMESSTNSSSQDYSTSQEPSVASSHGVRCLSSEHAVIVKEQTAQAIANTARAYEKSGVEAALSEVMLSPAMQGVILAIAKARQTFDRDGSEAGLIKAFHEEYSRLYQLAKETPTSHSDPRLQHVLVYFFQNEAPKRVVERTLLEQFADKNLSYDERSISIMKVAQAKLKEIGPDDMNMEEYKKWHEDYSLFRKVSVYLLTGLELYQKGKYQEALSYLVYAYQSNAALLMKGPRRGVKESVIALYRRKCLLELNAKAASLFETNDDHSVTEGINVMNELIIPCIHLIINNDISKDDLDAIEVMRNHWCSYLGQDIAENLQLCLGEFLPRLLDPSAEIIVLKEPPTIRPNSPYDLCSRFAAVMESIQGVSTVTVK
How it was run: as §1

Measured: log2 ratio of Biotin-Ahx-Ub-VS probe labelling

C#Cc1cccc(NC(=O)CCl)c1
inactive: USP19 -0.38 | USP22 -0.379 | USP24 -0.837 | USP25 -0.804 | USP28 -0.906
